Data: the OligoGym collection

Legend:
Assay in all cases: pooled miR-30 sensor sort-seq; sequence = guide strand
Conditions in all cases: shRNA
KBTBD10 = molecular target: KBTBD10
KBTBD12 = molecular target: KBTBD12
KAAG1 = molecular target: KAAG1
JOSD1 = molecular target: JOSD1
KCND2 = molecular target: KCND2
KCNK6 = molecular target: KCNK6
KCNRG = molecular target: KCNRG
KIAA0319 = molecular target: KIAA0319
KIAA0564 = molecular target: KIAA0564
KIAA0368 = molecular target: KIAA0368
KHDRBS3 = molecular target: KHDRBS3
KIAA0101 = molecular target: KIAA0101
KIF25 = molecular target: KIF25
KIF26A = molecular target: KIF26A
KIF2C = molecular target: KIF2C
KIR2DL5B = molecular target: KIR2DL5B
Note: reference of the scale not given here.

TTTATCATCCACCTCTCCCAGA
sensor-assay potency score (higher = more potent) (KBTBD10): -0.692

TAAATCTTCAGCTCCAATCTGC
sensor-assay potency score (higher = more potent) (KBTBD12): 0.302

TGAAGCATAACGTATTTCCTTC
sensor-assay potency score (higher = more potent) (KBTBD10): -0.295

TGGATTCGTCAGTTTCTCGTTC
sensor-assay potency score (higher = more potent) (KAAG1): -0.583

TATATTTTTGACACACACTGAA
sensor-assay potency score (higher = more potent) (KBTBD12): 0.336

TAAGGTAGCATTCATTTTCCGT
sensor-assay potency score (higher = more potent) (KBTBD10): -0.0345

TTGTACATTTTTTGTCATCTGT
sensor-assay potency score (higher = more potent) (KBTBD10): -0.405

TATGTCATTGACTTCAGTGGGT
sensor-assay potency score (higher = more potent) (KBTBD10): 0.618

TTGCTAGGCAACTAGCTCCTGA
sensor-assay potency score (higher = more potent) (KBTBD10): -0.209

TGCTTGTGTACCGCAACGGGGA
sensor-assay potency score (higher = more potent) (KAAG1): -1.14

TCAGCCCGTCGTGAAGAGCGTG
sensor-assay potency score (higher = more potent) (KAAG1): -1.18

TTATTCAGTAAATTCAAGCTAT
sensor-assay potency score (higher = more potent) (KBTBD12): -0.287

TTTGCCTGCAACTACATAGATT
sensor-assay potency score (higher = more potent) (KBTBD10): -1.51

TTGGAGTCGAGGTTGTAGTAGG
sensor-assay potency score (higher = more potent) (JOSD1): -0.655

AAGAGCGTGCTTGTGTACCGCA
sensor-assay potency score (higher = more potent) (KAAG1): -0.0933

TTGTCTTGACCTACACAGCCAA
sensor-assay potency score (higher = more potent) (KBTBD12): -0.566

TCTCGTTCGTTTCAGGAGGCGA
sensor-assay potency score (higher = more potent) (KAAG1): -0.839

ATTAACAGTTGCAACTTCCATG
sensor-assay potency score (higher = more potent) (KCND2): -0.92

TTGTCTGTCATCACCAGCCCAA
sensor-assay potency score (higher = more potent) (KCND2): -0.744

TTGCTGGTGCGACTCCGGCTGG
sensor-assay potency score (higher = more potent) (KCNK6): -1.34

TGGAGGTCGGACACGTGGCGGA
sensor-assay potency score (higher = more potent) (KCNK6): -1.12

TTTTATAGAAACATACCTGACT
sensor-assay potency score (higher = more potent) (KCNRG): -0.489

TATAGCATTCAGTTTTGTCTTC
sensor-assay potency score (higher = more potent) (KCNRG): 0.0468

TAAGAGTTTGCTTGTGTCCTTG
sensor-assay potency score (higher = more potent) (KIAA0319): 0.184

TAAACATATATCTTTAACCATG
sensor-assay potency score (higher = more potent) (KIAA0564): -1.59

TTGAATAGCAAGTCGAGTCTCA
sensor-assay potency score (higher = more potent) (KIAA0368): 0.314

TAAAACACAATCACGGTGCTGA
sensor-assay potency score (higher = more potent) (KIAA0319): 1.15

TTCTTCTTGTAAACGCTTCAGA
sensor-assay potency score (higher = more potent) (KHDRBS3): -0.501

ATCAACAGTAACAACACCGCTT
sensor-assay potency score (higher = more potent) (KIAA0564): 0.22

TTCAGGAATCTGATTCTCTTTT
sensor-assay potency score (higher = more potent) (KIAA0101): -0.732

TTTAACTTGACTCTTGTACTGA
sensor-assay potency score (higher = more potent) (KIAA0368): 0.641

TTTATTTCTATTAACAAGCATC
sensor-assay potency score (higher = more potent) (KIAA0319): -1.13

AAATGTATAATCTCCTTCCTGC
sensor-assay potency score (higher = more potent) (KIAA0319): 0.3

TTCACTAGAAACAGTGACTTTG
sensor-assay potency score (higher = more potent) (KIAA0319): -0.766

TTTTTCAGAATCTTTAGGGGAC
sensor-assay potency score (higher = more potent) (KIAA0101): 0.436

TTTATTTAAAATCACATCCAAC
sensor-assay potency score (higher = more potent) (KIAA0368): -1.25

TTGAATTTGTATTTGTACCAAA
sensor-assay potency score (higher = more potent) (KIAA0368): -0.672

TTGTGGAGGAGTAACATCTTTT
sensor-assay potency score (higher = more potent) (KIAA0564): -1.09

TTCTGAATCACACTGTTCCGAT
sensor-assay potency score (higher = more potent) (KIAA0368): -0.203

TTAACTTGACTCTTGTACTGAC
sensor-assay potency score (higher = more potent) (KIAA0368): 0.576

TTTGATGCAACATCTTGGCTAA
sensor-assay potency score (higher = more potent) (KIAA0368): 0.354

TTACATTCTAGAATACCAGGGT
sensor-assay potency score (higher = more potent) (KIAA0101): 1.19

TTATAATTAGGTTATCTCCAGC
sensor-assay potency score (higher = more potent) (KIAA0319): -0.767

ATTTGTGTGATCAGGTTGCAAA
sensor-assay potency score (higher = more potent) (KIAA0101): -1.36

TTCTCTTCTATGAAGGGCCCGT
sensor-assay potency score (higher = more potent) (KIAA0319): -0.659

TTATTTTCAGCTTTCCTCGATG
sensor-assay potency score (higher = more potent) (KIAA0101): -0.0942

TTTTGTAGTCTTTATAAGCTGT
sensor-assay potency score (higher = more potent) (KIAA0368): -0.31

TTTCACTAGAAACAGTGACTTT
sensor-assay potency score (higher = more potent) (KIAA0319): -0.974

TTTTTTTCTAATGCTGACCTAG
sensor-assay potency score (higher = more potent) (KIAA0564): -0.423

TATTCTGTAATTGTTCATCTGT
sensor-assay potency score (higher = more potent) (KIAA0368): 0.659

TTCAGCAGCTTTGAGAACCTTG
sensor-assay potency score (higher = more potent) (KIAA0319): -0.33

TTCACCTTGGTAGTCTGTGGGG
sensor-assay potency score (higher = more potent) (KIAA0319): -0.629

TACATAAAACACAATCACGGTG
sensor-assay potency score (higher = more potent) (KIAA0319): -0.47

TTCCTAAGCCACTGCTTCCTGC
sensor-assay potency score (higher = more potent) (KIAA0101): -1.25

TAGTCTTTGCTTATTGTCCTTG
sensor-assay potency score (higher = more potent) (KIAA0564): -0.514

TTATGGTGTGATTTGGTCCTGC
sensor-assay potency score (higher = more potent) (KIAA0319): 0.156

TTCCTTTTTGCCACTTGGGAGT
sensor-assay potency score (higher = more potent) (KIAA0101): -1.06

TTCTTTTTCATCATTTGTGTGA
sensor-assay potency score (higher = more potent) (KIAA0101): -0.441

TTCTGTAGCACTCTGAATGAGT
sensor-assay potency score (higher = more potent) (KIAA0368): -0.327

TTTTCTTGCTCTGTCGCCCGGA
sensor-assay potency score (higher = more potent) (KIAA0368): 0.627

TTGTATTTGACATTCTCTTTGC
sensor-assay potency score (higher = more potent) (KIAA0368): -0.267

TTTGCTTTTCCTAAGCCACTGC
sensor-assay potency score (higher = more potent) (KIAA0101): 0.846

TTCATCATTTGTGTGATCAGGT
sensor-assay potency score (higher = more potent) (KIAA0101): 1.01

TTGTAAACTTCCACTATGGAGA
sensor-assay potency score (higher = more potent) (KIF25): -0.609

TAGAGTCACCGTAATTATCAGG
sensor-assay potency score (higher = more potent) (KIF25): -1.12

TCGAAGGCAAACATCTTGGGAA
sensor-assay potency score (higher = more potent) (KIF26A): 0.12

TCAAACTCATCATTGATGCTGC
sensor-assay potency score (higher = more potent) (KIF26A): 0.23

ATTATTGTAAACTTCCACTATG
sensor-assay potency score (higher = more potent) (KIF25): -0.786

TAACACAGACACATATTCTGTG
sensor-assay potency score (higher = more potent) (KIF2C): 0.393

TACTGGTAGACGTGCAGCGTGA
sensor-assay potency score (higher = more potent) (KIF26A): -1.25

ATCTCGTACACCTTGATCTCGA
sensor-assay potency score (higher = more potent) (KIF26A): -0.604

TAACTTCGCATCGCCTCCGAGG
sensor-assay potency score (higher = more potent) (KIF25): -1.63

ACAAACATTGTACCCATCCAAG
sensor-assay potency score (higher = more potent) (KIF25): -1.74

TTGATCATCAGAGTCCTCCCTG
sensor-assay potency score (higher = more potent) (KIR2DL5B): 0.731

TCATCGATCTCGTACACCTTGA
sensor-assay potency score (higher = more potent) (KIF26A): -0.779

AACCTCTGTCCGTCCATCCTTG
sensor-assay potency score (higher = more potent) (KIF25): -0.841

TTTGTCTGCTAGCCTGCTCTTC
sensor-assay potency score (higher = more potent) (KIF2C): -1.15

TTCTTGGGGGACTTGAGGCTGC
sensor-assay potency score (higher = more potent) (KIF26A): -0.669

TAACACAAACATTGTACCCATC
sensor-assay potency score (higher = more potent) (KIF25): -0.837

TATCTGTTGGAGGTGCCTTGGG
sensor-assay potency score (higher = more potent) (KIR2DL5B): -0.788

TTCTCCAAGTTCACAGTCCTTA
sensor-assay potency score (higher = more potent) (KIF2C): -0.384

AGAATCACCAGTAACTTCGCAT
sensor-assay potency score (higher = more potent) (KIF25): -0.565

TATAGCTCTTTCCGCTGCCCGT
sensor-assay potency score (higher = more potent) (KIF25): -1.1

TTCAAAGATTGTCTGTACCAGT
sensor-assay potency score (higher = more potent) (KIF2C): -0.672
